Data taken from ChEMBL document CHEMBL4888484, “Replenishing the malaria drug discovery pipeline: Screening and hit evaluation of the MMV Hit Generation Library 1 (HGL1) against asexual blood stage Plasmodium falciparum ,using a nano luciferase reporter read-out” (2022).
The campaign covered roughly 150,000 compounds. About 540 (0.36%) showed an effect of 50% or more. The full list was thinned out, with strong results kept by preference.

What follows are molecules tested on Plasmodium falciparum (assay: Primary screen in NF54 nanoGlo assay, in single point, at 2uM, 72h; a lower Z score goes with more inhibition). Conditions: timepoint 72 hour.
Type: functional, Erythrocyte

Compound	% Inhibition [%]	Z score
O=c1[nH]c(=O)n(CCS(=O)(=O)c2ccccc2)cc1Cl	-11	1.09
CC(=O)C(=CNc1ncc(C(F)(F)F)cc1Cl)C(C)=O	-6	1.17
COc1ccc(-c2cc(C(F)(F)F)nc(-n3nc(-c4cccc(C)c4)c(C)c3-c3cccc(C)c3)n2)cc1	-7	1.42
Cc1cc2c(=O)c(C(=O)c3ccncc3)cn(CC(=O)NC3CCCCC3)c2cc1F	-1	0.12
CCOC(=O)N1CCC(C)(CN2CCS(=O)(=O)C[C@@H](C)C2)CC1	-13	1.46
O=C(Nc1c(C(=O)Nc2ccc(F)c(F)c2)oc2ccccc12)c1cc2ccccc2o1	-13	2.46
c1ccc(C2(c3ccccc3)O[C@@H](c3cccnc3)Nc3ccccc32)cc1	-4	0.54
Nc1c(-c2nc3ccccc3[nH]2)c2nc3ccccc3nc2n1Cc1ccccc1F	78	-5.76
CCc1ccccc1Nc1c2c(nc3ccccc13)CCCC2	9	-1.19
COc1ccc(Nc2nc(N3CCCC3)nc3c2cnn3C)cc1Cl	27	-3.01
CC(C)(C)c1nc(CNc2ccc(S(=O)(=O)CCO)cc2)no1	52	1.4
OC[C@H]1CCCN(CCNc2ccc3cc(Cl)ccc3n2)C1	12	-1.36
Cc1ccccc1Cn1cnc2c1c(=O)n(C1CC1)c(=O)n2-c1ccccc1C	5	-0.48
CN1C(=O)CC[C@@]12CCN(C(=O)Nc1ccc3c(c1)OCCO3)C2	-5	0.78
COc1nc(-c2cccc(C(=O)N3C[C@@H]4CC[C@H](C3)C(=O)N4)c2)ncc1F	68	-12.2
Oc1nc(N2CCOC3(CCCC3)C2)ncc1F	55	-9.19
Cc1nn(CCO)c(C)c1[C@@H]1NCCc2[nH]cnc21	-16	2.3
CC(C)OCC(=O)Nc1ccn(CCCn2ccnc2)n1	-7	1.24
N[C@H]1C[C@H](c2cc(NCCCc3cccnc3)nc(C3CC3)n2)C1	71	-7.09
CON1CCC(C(=O)NC2c3ccccc3CCC2C)CC1 (stereo not drawn)	0	-0.03
CN(Cc1ccsc1)C(=O)c1cc2ccccc2[nH]1	58	-6.32
Cc1cc(NCc2c(C)noc2C)nc(C2CC2)n1	-7	1.22
CN1CCN(c2nc3c(c(Oc4cccc(F)c4)n2)CN(S(=O)(=O)c2cccc(Cl)c2)CC3)CC1	-5	0.66
Cc1sc2ncnc(Nc3ccc4c(c3)OCO4)c2c1C	-3	0.37
COc1ccc(C(=O)N(C(=O)c2ccc(OC)cc2)c2c3c(nc4ccccc24)CCCC3)cc1	69	-5.66
O=C(Nc1cccc2ccccc12)C1CCN(c2cc(-c3ccc(F)cc3)ncn2)CC1	-2	0.24
C[C@@H](CNc1nc(-c2ccccc2)nc2ccccc12)N1CCOCC1	-9	1.51

Compound	% Inhibition [%]	Z score
COc1cn(CC(=O)NC2CCN(Cc3ccccc3)CC2)c(CN2CCOCC2)cc1=O	7	-0.83
Cc1ccc(S(=O)(=O)c2c(NS(=O)(=O)c3ccc(F)cc3)n(C[C@H]3CCCO3)c3nc4ccccc4nc23)cc1	6	-0.71
N#C[C@@H](C(=O)NCc1ccccc1)c1nc2ccccc2s1	-2	0.39
O=C(CN1CCC(O)CC1)N1CCC(c2ccccc2)=N1	-5	1.01
CCC1=C(c2ccc(C)cc2)S(=O)(=O)N=C1N1CCC(C(=O)NCCN2CCCC[C@@H]2C)CC1	53	-6.49
Cc1ccc(S(=O)(=O)NCCn2c3ccccc3c3c(C)cc(C)nc32)cc1	-5	0.73
CCC1=Nc2ccccc2N=C(NC(=O)c2ccc(F)cc2)[C@H]1c1ccc(OC)c(OC)c1	-11	1.75
O=C1c2ccccc2C(=O)N1Cc1cnc(N2CCCCC2)s1	45	0.07
O=S1(=O)NC[C@H](O)CNC[C@@]2(COc3cc(-c4ccccc4)ccc31)C[C@@H](O)[C@@H](O)C2	-14	1.78
Cc1nn(-c2nc3ccccc3[nH]2)c(O)c1CCC(C)C	95	-12.21
c1c[nH]c(-c2nc(C3CCOCC3)n[nH]2)c1	-6	1.12
Cc1ccc(N2S(=O)(=O)c3ccccc3S2(=O)=O)cc1	4	-0.44
Cn1nc(-c2nc(-c3cccc(F)c3)no2)c2c1CCN(C(=O)c1ccccn1)C2	12	-1.38
COc1cc(-c2ccc(C(=O)N3CCC[C@H](O)C3)cc2)nc(OC)n1	2	-0.43
CC(c1ccccc1)N1C(=O)c2ccccc2C1c1c[nH]c2ccccc12 (stereo not drawn)	43	-5.38
Cc1c(C(c2c(C)n(C)n(-c3ccccc3)c2=O)c2c[nH]c3ccccc23)c(=O)n(-c2ccccc2)n1C	-6	0.93
CN(C)[C@H]1CCN(CC(=O)NC2(c3cc(F)ccc3F)CC2)C1	8	-1.27
CC(=O)NC1CCN(Cc2cc(C)nc3ccccc23)CC1	-6	0.83
COc1ccc(CCn2c(N)c(-c3nc4ccccc4s3)c3nc(C#N)c(C#N)nc32)cc1OC	-5	0.86
COc1ccc([C@@H]2C=C(c3ccc(Cl)cc3)N=C3NC(N4C(=O)c5ccccc5C4=O)=NN32)cc1	-6	0.61
CC1CCN(c2nccnc2Oc2ccc(C(=O)NCc3ccccc3Cl)cc2)CC1	67	-10.64
CC(C)n1ncc2c1CC(NC(=O)CCC1CCCO1)CC2 (stereo not drawn)	-3	0.62
Cc1n[nH]c(C)c1S(=O)(=O)Nc1cccc2cccnc12	-2	0.25
Nc1nc(N2CCN(Cc3ccc(F)cc3)CC2)cc([C@H]2C[C@@H](N)C2)n1	16	-2.35
CCn1nnc2cc(C(=O)N3CCN(C(c4ccccc4)c4ccccc4)CC3)ccc21	32	-3.63
CN1CCC[C@@H]1CCNC(=O)c1ccc2nc(-c3ccc(F)cc3)cn2c1	8	-1.12
Cc1ccccc1Cn1cnc2c1c(=O)n(C1CCCCC1)c(=O)n2-c1ccccc1Cl	70	-7.57

Compound	% Inhibition [%]	Z score
O=C(COc1ccc(Br)cc1F)N[C@@H](C(=O)O)c1ccc(F)c(F)c1	-17	2.1
Cc1ccc(-n2nc(C)cc2NS(=O)(=O)c2c(C)nn(C(C)C)c2C)nn1	-9	1.42
O=C(CCCc1ccccc1)Nc1cc(C2CC2)nn1-c1nc(-c2ccccc2)cc(=O)[nH]1	54	-8.76
Cn1nc(NC(=O)c2ccccc2)c2c1CCN(C(=O)C1CCC1)C2	-10	0.86
COc1ccccc1N(Cc1ccccc1)C1=NC(=[N+](Cc2ccccc2)c2ccccc2OC)c2ccccc21	73	-6.15
CCN(Cc1csc(C)n1)C[C@H]1CCCCO1	2	-0.27
CCN(CCn1cccn1)Cc1cncn1C1CC1	-7	1.49
CC(C(=O)Nc1ccc(Cl)cn1)N1CCCC(c2ccn[nH]2)C1 (stereo not drawn)	5	-0.83
Nc1ccnc2c(-c3ccncc3)cccc12	-2	0.26
CCOC(=O)c1cn(CCc2c[nH]cn2)cc(Oc2ccccc2)c1=O	0	-0.09
CC1CCN(c2nccnc2Oc2ccc(C(=O)N3CCN(c4ccccc4Cl)CC3)cc2)CC1	11	-1.7
Cc1nnc(NCc2ccc(-c3cccc(Cl)c3Cl)o2)n1C	-8	0.79
CC12CN(S(=O)(=O)c3ccc4c(c3)OCCO4)C3(C(=O)NCCc4ccccc4)CC1CCC23C (stereo not drawn)	-11	1.42
COC(=O)C1CN(C(=O)CCc2cnn(C)c2)CC1c1ccccc1 (stereo not drawn)	-13	2.28
CC12CN(S(=O)(=O)c3ccccc3)C3(C(=O)O)CC1CCC23C (stereo not drawn)	6	-0.98
Cc1ccc2c(c1)c(-c1ccccc1)c(-c1ccccc1)n2C[C@@H](O)CNCCCO	1	-0.17
O=C(CNC(=O)c1cnccn1)NCCc1c[nH]c2ccc(F)cc12	-5	0.67
COc1ccc(C)c2sc(N(Cc3cccnc3)C(=O)c3ccn(C)n3)nc12	-12	2
CC(C)(C)OC(=O)N1CC(CNC2(c3ncon3)CCC2)C1	9	-1.69
O=C(CCc1ccc(Cl)c(C(F)(F)F)c1)N1CC[C@H](N2CCc3ccccc3C2)C1	50	-7.74
Cc1noc2ncnc(N3CCCC[C@H]3c3nccs3)c12	-7	0.7
Clc1ccc(-c2nnc(-c3ccco3)c3nocc23)cc1	3	-0.41
Cc1ccc(C(=O)N2CCC[C@H](CCC(=O)N3CCN(c4ccccn4)CC3)C2)s1	-8	1.24
Cc1c(C)n(C[C@@H](O)Cn2ccnc2C)c2c(Cl)cccc12	-5	0.7
C[C@@H](O)[C@@H]1NC(=O)[C@@H](Cc2c[nH]c3ccccc23)NC1=O	5	-1.07
